{
  "source": "PubChem BioAssay (NCI)",
  "note": "The panel holds about 83,000 compounds, 20% with a hit somewhere; the sample as a whole holds those more often.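 Negative percent growth values reflect cell death: -40 means 40% of the cells present at the start died, and -100 means all died.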 The source made the active and inactive calls.",
  "data": [
    {"system": "HL-60(TB) leukemia", "test": "NCI-60 one-dose screen, 48 h (100 = growth as untreated, 0 = no growth, -100 = all killed)", "details": "10 µM unless noted", "method": "Growth inhibition of the HL-60(TB) human tumor cell line is measured as a screen for anti-cancer activity. Cells are grown in 96 well plates and exposed to the test compound for 48 hours. Compounds are tested at a single concentration, which is 10^-5 M for most compounds. The reported endpoint is percent growth (GI% or GIPRCNT), where numbers from 0 - 100% represent growth inhibition, and numbers from -100% - 0 represent cell death. For example, a value of 40 represents 60% growth inhibition. A value of 0 means no net growth occurred over the course of the experiment. A value of -40 indicates 40% of cells at the beginning of the experiment died by the end of the experiment. A value of -100 means all cells are dead at the end of the experiment.\nNCI-60 Human Tumor Cell Lines Screen was performed using the standard one-dose NCI protocol, which is described in more detail at https://dtp.cancer.gov/discovery_development/nci-60/default.htm.\nCompounds with GIPRCNT values below 10 were considered active. Activity score was based on GIPRCNT using the following formula: […]\nScore is 0 for GIPRCNT values of 100 or above, 50 for GIPRCNT values of 0, and 100 for GIPRCNT values of -100.", "values": [
      {"smiles": "Cc1c(O)nc(N)[nH]c1=O", "growth": "137% (inactive)"},
      {"smiles": "COc1ccccc1NC(=O)n1c(=O)cc(C)c2ccc(O)cc21", "growth": "105% (inactive)"},
      {"smiles": "Cc1nn(-c2ccccc2)cc1/C=C1\\SC(N2CCCCC2)=NC1=O", "growth": "93% (inactive)"},
      {"smiles": "COc1cccc(-c2cc(-c3cc4ccccc4oc3=O)nc(N)n2)c1", "growth": "101% (inactive)"},
      {"smiles": "CCc1ccc(Cc2cnc(NC(=O)c3cc(C)oc3C)s2)cc1", "growth": "-21.3% (active)"},
      {"smiles": "CCCCn1c(=O)c(-c2cc(-c3ccc(Cl)cc3)nc(-c3ccc(Cl)cc3)c2)cc2ccc(Cl)cc21", "growth": "100% (inactive)"},
      {"smiles": "CC1CCC2(OC1)OC1CC3C4CC=C5CC(O)CCC5(C)C4CCC3(C)C1C2C", "note": "(stereo not given)", "growth": "91.9% (inactive)"},
      {"smiles": "O=C1C=CC2=C3c4cc(O)c(O)cc4CC3(O)COC2=C1O", "note": "(stereo not given)", "growth": "102% (inactive)"},
      {"smiles": "CC1=C(C)C(=O)OC([C@](C)(O)[C@]2(O)CC[C@@]3(O)[C@@H]4C[C@H]5O[C@]56CC=CC(=O)[C@]6(C)[C@H]4CC[C@]23COC(=O)c2ccc(C)o2)C1", "note": "(stereo not given in full)", "growth": "-22.6% (active)"},
      {"smiles": "COc1cccc(-c2nc3sccn3c2-c2ccnc(NCCCNS(=O)(=O)c3cccc(Cl)c3)c2)c1", "growth": "-9.87% (active)"},
      {"smiles": "CC(=O)Oc1ccccc1C(=O)N=C1[Se]CCCN1C(=O)c1ccccc1OC(C)=O", "growth": "12.7% (inactive)"},
      {"smiles": "CC(C)(Sc1cc(C(C)(C)C)c(OC(=O)CCCC(=O)O)c(C(C)(C)C)c1)Sc1cc(C(C)(C)C)c(OC(=O)CCCC(=O)O)c(C(C)(C)C)c1", "growth": "-22.6% (active)"},
      {"smiles": "Clc1cc(Cl)c(Cl)nn1", "growth": "69.7% (inactive)"},
      {"smiles": "COc1cc(/C=C2\\C(=O)N(c3c(Cl)cccc3Cl)c3ccccc32)cc(OC)c1O", "growth": "-6.44% (active)"},
      {"smiles": "N/C(=N/N=C/c1ccccc1)N/N=C\\c1ccccc1", "growth": "44.2% (inactive)"},
      {"smiles": "COc1ccc(C(=O)/C=C/c2ccc(C)cc2)cc1OC", "growth": "58.4% (inactive)"},
      {"smiles": "C=C1C(=O)C2CCN1CC2", "growth": "97.4% (inactive)"},
      {"smiles": "FC(F)(F)c1cn(CCN2CCOCC2)c2ncnc(Cl)c12", "growth": "-68.6% (active)"},
      {"smiles": "CCCCCCCCNC(C)C(O)c1ccc(SC(C)C)cc1", "note": "(stereo not given)", "growth": "-70.1% (active)"},
      {"smiles": "CC12O[C@H](C[C@@H](OC(=O)CCC(=O)O)[C@H]1O)n1c3ccccc3c3c4c(c5c6ccccc6n2c5c31)C(=O)NC4=O", "growth": "66.7% (inactive)"},
      {"smiles": "CN(C)c1ccc(/C=N\\Nc2cc(=O)[nH]c3ccc(Cl)cc23)cc1", "growth": "98.2% (inactive)"},
      {"smiles": "CC(=O)Nc1ccccc1-c1n[nH]c(=O)[nH]c1=O", "growth": "109% (inactive)"},
      {"smiles": "OCC1OC(n2cnc3c(NCc4ccco4)ncnc32)C(O)C1O", "note": "(stereo not given)", "growth": "-26.3% (active)"},
      {"smiles": "COc1ccc(-c2nnc(N3CCN(C(=O)CN4CCN(c5ccccc5)CC4)CC3)nc2-c2ccc(OC)cc2)cc1", "growth": "-58.6% (active)"},
      {"smiles": "O=C1Nc2ccccc2C12CC(c1ccccc1)=NN2", "note": "(stereo not given)", "growth": "-8.55% (active)"},
      {"smiles": "O=C1/C(=C/c2ccc([N+](=O)[O-])cc2)COc2ccc(O)c(O)c21", "growth": "-14.6% (active)"},
      {"smiles": "C/C(=N/OC(=O)N(C)C)c1ccc(Cl)cc1Cl", "growth": "93.7% (inactive)"},
      {"smiles": "Cc1ccc(O)c(NC(=O)c2cccc(Nc3ccnc(C(F)(F)F)c3)c2)c1", "growth": "-11.8% (active)"},
      {"smiles": "Cc1ncc(C(=O)Nc2ccc(CN3CCN(C)CC3)c(C(F)(F)F)c2)cc1C#Cc1cnc(N)c2cnccc12", "growth": "16.1% (inactive)"},
      {"smiles": "COc1cccc(-c2nc3sccn3c2-c2ccnc(NCCCNS(=O)(=O)c3ccc(Cl)cc3)c2)c1", "growth": "27.4% (inactive)"},
      {"smiles": "N=C(N)c1ccc(-c2ccc(-c3ccc(Cl)c(Cl)c3)s2)cc1", "growth": "-32% (active)"},
      {"smiles": "CC(=O)Oc1ccccc1C(=O)N(Cc1ccc2c(Cl)cc(Cl)c(O)c2n1)c1ccccc1", "growth": "46.7% (inactive)"},
      {"smiles": "COc1ccc(-c2nnc(SCC(=O)Nc3ccc(/C(C)=N\\O)cc3)n2-c2ccccc2)cc1OC", "growth": "77.3% (inactive)"},
      {"smiles": "CCOC(=O)C1=C(C)NC(SCc2cc(=O)oc3ccc(F)cc23)=N[C@@H]1c1cccc2ccccc12", "growth": "78.4% (inactive)"},
      {"smiles": "COc1ccc2[nH]c(O)c(/C=c3/ccc4c(c3)N=C(c3ccc(F)cc3)N=4)c2c1", "growth": "99.9% (inactive)"},
      {"smiles": "COc1ccc(/C(C)=C(\\c2ccc(OCCN3CCCCCC3)cc2)c2ccc(OC(=O)C3CCCCC3)cc2)cc1", "growth": "-41.1% (active)"},
      {"smiles": "COc1cc(OC)cc(-c2n/c(=C\\c3c(O)[nH]c4ccc(Cl)cc34)cc3c2=Nc2ccccc2-3)c1", "growth": "90.2% (inactive)"},
      {"smiles": "O=c1[nH]c2cc(Cl)ccc2n1C1CCN(CCCC(c2ccc(F)cc2)c2ccc(F)cc2)CC1", "growth": "-70.7% (active)"},
      {"smiles": "COc1cc(C2=NN(C(C)=O)C(c3cc(OC)c(OC)c(OC)c3)C2)ccc1O", "note": "(stereo not given)", "growth": "-37.6% (active)"},
      {"smiles": "O=C1/C(=C\\c2cccc3nccnc23)SC(=S)N1CCc1ccc(O)cc1", "growth": "79.5% (inactive)"}
    ]}
  ]
}
